TRHR ag – TRH receptor (human) agonism | activation, % at 2 µM | AID 493084 | TRHR cells, calcium flux fluo-8, FDSS agonist mode | 360,000 compounds, 0.18% hits | P34981
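Agonist-mode FDSS calcium read (Ex 480/Em 530, 1 s cycles) in 1536-well TRHR cells with fluo-8 dye, after 10-cycle baseline and 23 nL compound addition; TRH at EC20 (10 nM final) added afterwards for the enhancer phase.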
D1 ag – agonists of human D1 dopamine receptor. 360,000 compounds, 1% hits. AID 504660. HEK293 T-REx D1 cells, calcium flux, agonist mode. activation, % at 2 µM
Target sequence (P21728 whole entry, looked up): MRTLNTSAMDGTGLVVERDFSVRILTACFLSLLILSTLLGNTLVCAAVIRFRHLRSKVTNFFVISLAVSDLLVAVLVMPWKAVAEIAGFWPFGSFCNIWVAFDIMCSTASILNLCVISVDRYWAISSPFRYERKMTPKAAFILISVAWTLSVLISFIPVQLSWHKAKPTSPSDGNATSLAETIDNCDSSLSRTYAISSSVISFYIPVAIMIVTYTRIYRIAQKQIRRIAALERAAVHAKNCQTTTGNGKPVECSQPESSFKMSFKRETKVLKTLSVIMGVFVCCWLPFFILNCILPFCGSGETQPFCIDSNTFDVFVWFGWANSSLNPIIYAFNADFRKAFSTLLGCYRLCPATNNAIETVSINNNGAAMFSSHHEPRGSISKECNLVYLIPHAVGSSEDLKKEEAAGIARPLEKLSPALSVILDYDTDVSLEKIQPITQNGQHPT
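Inducible HEK293 T-REx D1 cells, force-coupled to calcium signalling, were plated at 4000 cells/well with tetracycline and held overnight at 30 C. After no-wash calcium dye loading, compound-evoked calcium rise over 180 s flagged agonists.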
D1 potentiator – potentiators of human D1 dopamine receptor. P21728. HEK293 TREx D1 cells, calcium flux, dopamine EC20 potentiation. potentiation, % at 10 µM. 360,000 compounds, 0.036% hits. AID 504651; in the data active means potentiation above about 30%
TRHR enhancer – allosteric enhancers of human TRH receptor | P34981 | enhancement, % at 2 µM | 360,000 compounds, 0.66% hits | TRHR cells, fluo-8 calcium fluorescence, EC20 TRH enhancement; in the data active means enhancement above about 30%
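Enhancer read-out: after compound pinning and an initial kinetic agonist-mode read, an EC20 of TRH (10 nM final) was injected and fluo-8 calcium signal (Ex 480/Em 530) followed at 1 s/cycle for 100 cycles in TRHR-expressing cells.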
D1 antagonist – blocks dopamine activation of the human D1 receptor | 360,000 compounds, 3.2% hits | P21728 | activity change, negative = inhibition, % at 10 µM | HEK293 TREx D1 cells, calcium flux, dopamine EC80; active compounds read low; in the data active means activity change below about -30%
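Kinetic fluorescence of a calcium dye serves as the read-out. D1-expressing Hek293 Trex cells, induced overnight at 30 C, are exposed to compound for 180 s before an EC80 dopamine addition, then read 180 s further.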
Each line names hits and unclear results; the compound was inactive in the other large screens. An excerpt weighted towards active compounds, which were near 4.6% of everything screened. Unless noted, no stated cut-off is given here; in the data, active means activation above about 30%; inactive means the rest.

Cc1ccc(CNC(=O)C(=O)NCC2OCCN2S(=O)(=O)c2ccc(C)cc2)cc1 (centres undefined)	none
OCCN1CN=C(Nc2nc3ccccc3o2)NC1	D1 antagonist -42
O=C(NCCCN1CCN(c2ccc(F)cc2)CC1)c1ccc2nc(CCc3ccccc3)oc2c1	none
NC1=NC(=Nc2ccc(Br)cc2)c2ccccc21	D1 antagonist -33
Cc1nnc(N)nc1C	D1 antagonist -38.4
Cc1cccc(C(=O)N2CCCCC2CCN2CCCCC2)c1 (centres undefined)	none
O=C(Nc1cccc(Br)c1)c1cc(-c2ccc3c(c2)OCCO3)on1	D1 antagonist -41
CC(C)NC(=O)NC(=O)CSc1ncccn1	none
O=C(CSc1n[nH]c(-c2cccs2)n1)N1CCN(S(=O)(=O)c2ccccc2)CC1	D1 antagonist -59
CCOc1ccc(/C=C/c2nc3ccccc3n2S(=O)(=O)c2ccc(Br)cc2)cc1	none
CCOc1ccc(NC(=O)CC2C(=O)N(c3ccccc3)C(=O)N2Cc2ccco2)cc1 (centres undefined)	D1 antagonist -42
O=C(COc1cccc(Cl)c1)NCC(c1cccs1)N1CCOCC1 (centres undefined)	D1 antagonist -34.7
Cc1nn(CCc2nn[nH]n2)c2nc(-c3ccc(Br)cc3)cc(C(F)(F)F)c12	D1 antagonist -36.1
COc1cc(-c2nnc(SCC(=O)Nc3cccc(C#N)c3)o2)cc(OC)c1OC	none
Cc1ccc(C(=O)Nc2ccc(N3CCN(C)CC3)cc2)cc1C	D1 antagonist -31.3
COc1ccc(NC(=O)CC2C(=O)N(c3ccc(C)cc3)C(=O)N2Cc2ccc3c(c2)OCO3)cc1 (centres undefined)	none
COc1cc(/C=C2\Oc3cc(O)ccc3C2=O)ccc1O	TRHR ag 33, D1 ag 63
CC(=O)N1c2ccccc2C(=O)C1N1CCN(c2ccc(F)cc2)CC1 (centres undefined)	D1 antagonist -46
C/C(=N\O)c1ccc(Cl)c(Cl)c1	D1 antagonist -49
COc1cccc(CNC(=O)C2CCN(Cc3cc4ccccc4n3Cc3ccc(C)cc3)CC2)c1	none
O=C(Nc1cccc(C(F)(F)F)c1)Oc1ccc(Cl)c2cccnc12	D1 ag 33.7
Cc1cc(N2CCC(C)CC2)nc2ccc(NC(=O)CCC(=O)N3CCN(c4ccccc4F)CC3)cc12	none
O=C1C2CCCN2C(=O)N1CCCN1CCN(c2ccc([N+](=O)[O-])cc2)CC1 (centres undefined)	none
COc1ccc(NC(=O)CSc2nc(C)cc(C)c2C(=O)Nc2cccc(C)c2)cc1	none
COC(=O)c1sccc1S(=O)(=O)NC(C)c1cnn(-c2ccc(OC)cc2)c1C (centres undefined)	D1 antagonist -50
O=S(=O)(c1ccccc1)N1CCN(S(=O)(=O)N2CCCCC2)CC1	none
Cc1cc(-c2ccc(C)c(S(=O)(=O)NCCc3ccco3)c2)on1	D1 antagonist -34
CCCn1nnnc1-c1ccc(Cl)cc1	none
COc1ccc(-c2noc(-c3ccc(NC4CCCC4)c([N+](=O)[O-])c3)n2)cc1OC	none
Cc1ccc(C2C(C(=O)c3cccs3)=C(O)C(=O)N2c2nnc(C)s2)cc1 (centres undefined)	TRHR ag 56, D1 ag 141
CCCc1ccc(C2Sc3ccccc3NC3=C2C(=O)c2ccccc23)cc1 (centres undefined)	none
CCN(CC)C(=O)Cn1cc(C(=O)C(=O)NCCc2ccccc2)c2ccccc21	none
CCOc1cc(CNC(=O)c2ccc3c(c2)NC(=O)C2CCCCN32)cc(OCC)c1OCC (centres undefined)	none
Nc1ccc(Sc2cnn(-c3ccccc3)c(=O)c2Cl)cc1	TRHR enhancer 36.5
CC(C)OC(=O)c1c2c(n3ccccc13)C(=O)c1ccccc1C2=O	TRHR ag 75, D1 ag 254
Cc1cc2ccccc2n1CCNC(=O)c1cc(C(F)(F)F)cc(C(F)(F)F)c1	none
CCN(CC)c1ccc(NC(=O)c2ccco2)c(C)c1	none
O=C(Nc1cccc(C(F)(F)F)c1)c1cc(-c2ccc(Cl)s2)nc2ccccc12	none
Cc1c(C(=O)NCc2c(F)cc(F)cc2F)oc2ccc(S(=O)(=O)N3CCOCC3)cc12	D1 antagonist -45
O=C(Nc1c2c(nn1-c1ccc(Cl)cc1)CS(=O)(=O)C2)c1ccc(Br)cc1	D1 antagonist -31.9
O=C(c1ccc(Cl)cc1)N1CCN(c2ccnc3cc(Cl)ccc23)CC1	D1 antagonist -55
O=C(Cc1cccs1)Nc1c(C(=O)Nc2ccc(F)cc2)oc2ccccc12	none
O=C(Nc1ncc(S(=O)(=O)c2ccc([N+](=O)[O-])cc2)s1)c1ccccc1F	D1 ag 37.9
COc1cc2ccccc2cc1C(=O)Nc1ccc(N2CCN(C)CC2)cc1	D1 antagonist -61
COc1ccc(N2CC(NC(=O)c3ccc(Br)o3)CC2=O)cc1 (centres undefined)	none (no result: D1 antagonist)
CCc1nn2c(=O)cc(COC(=O)C3CCCCC3)nc2s1	none
CC(NC(=O)c1cccc(S(=O)(=O)N2CCN(C)CC2)c1)c1ccc(Cl)cc1Cl (centres undefined)	D1 antagonist -45
COc1ccc(CNC[C@@H](CCCCN(C)Cc2ccc(OC)cc2)N2C[C@H](c3ccccc3)N(CCc3ccc(Cl)c(Cl)c3)C(=O)C2=O)cc1	D1 ag 39
CCc1ccc(S(=O)(=O)Nc2ccc(Br)cn2)cc1	D1 antagonist -30
CC(C)(C)NC(=O)NC(=O)COC(=O)c1cccc(F)c1	none
COc1ccccc1CNC(=O)Cn1ncn2c(cc3sccc32)c1=O	none
CCS(=O)(=O)N1CCc2cc(C(=O)Nc3cc([N+](=O)[O-])ccc3C)ccc21	none
CCCCCCc1cc2cc(/C(N)=N/NC(=O)c3ccncc3)c(=O)oc2cc1O	TRHR ag 122, D1 ag 114 (no result: D1 antagonist)
Cc1cc(C)c2c(C)c(C(=O)NCc3ccncc3)oc2c1	D1 antagonist -43.8
Nc1nc(N)c2cc(Sc3ccc4ccccc4c3)ccc2n1	D1 ag 33
COc1ccc(NC(=O)c2cc(S(=O)(=O)N3CCc4ccccc43)cn2C)cc1	none
O=C(Cn1c(-c2cccs2)cc2ccccc21)N1CCN(c2ccccc2F)CC1	none
CC(C)OC(=O)NCCOC(=O)Nc1cccc(Cl)c1	D1 antagonist -30.9
CC(C)NC(=O)/C(C#N)=C\c1ccc(N(C)C)o1	none
COc1cccc(-c2nc(CS(=O)(=O)CC(=O)Nc3ccc(C)c(Cl)c3)c(C)o2)c1	none
NC(=O)C1CCN(CCC(=O)Nc2ccc(Br)cc2)CC1	TRHR enhancer 34
CN(C)S(=O)(=O)c1ccc(C(=O)OCC(=O)Nc2cccnc2Cl)cc1	D1 antagonist -33
C=CCn1c(SCC(=O)N2CCOCC2)nc(O)cc1=O	none
Cc1ccc(NC(=O)CN(C)C(=O)c2ccc(-n3cncn3)c([N+](=O)[O-])c2)cc1	D1 antagonist -55
Cc1cc2ccccc2n2c(SCC(=O)Nc3cccc(C(F)(F)F)c3)nnc12	none
N#Cc1ccccc1NC(=O)CSC1=Nc2ccccc2C2CC=NN12 (centres undefined)	none

Screens: PubChem BioAssay, National Center for Advancing Translational Sciences (NCATS)
